From PubChem BioAssay
D1 antagonist – antagonists of human D1 dopamine receptor | P21728 | HEK293 TREx D1 cells, calcium flux, dopamine EC80; active compounds read low | activity change, negative = inhibition, % at 10 µM | actives 3.2% (n = 360,000); in the data active means activity change below about -30%; further: on the % scale 0 is the no-effect control and ±100 the full control effect
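HEK293 T-REx cells expressing inducible, force-coupled D1 receptor; no-wash Ca dye, 30–90 min RT. Cmpd → 180 s read at 1 Hz → EC80 DA → 180 s read.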
D1 PAM – human D1 dopamine receptor positive modulation; actives 0.036% (n = 360,000); P21728; AID 504651; HEK293 TREx D1 cells, calcium flux, dopamine EC20 potentiation; potentiation, % at 10 µM; in the data active means potentiation above about 30%; further: 0% is about no effect
D1 ag – activates the human D1 dopamine receptor | activation, % at 2 µM | AID 504660 | actives 1% (n = 360,000) | HEK293 T-REx D1 cells, calcium flux, agonist mode; further: 0% is about no effect
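Inducible HEK293 T-REx D1 cells, force-coupled to calcium signalling, were plated at 4000 cells/well with tetracycline and held overnight at 30 C. After no-wash calcium dye loading, compound-evoked calcium rise over 180 s flagged agonists.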
TRHR enhancer – allosterically enhances the human TRH receptor; actives 0.66% (n = 360,000); TRHR cells, fluo-8 calcium fluorescence, EC20 TRH enhancement; P34981; enhancement, % at 2 µM; in the data active means enhancement above about 30%; further: 0% is about no effect
Target sequence (P34981 whole entry, looked up): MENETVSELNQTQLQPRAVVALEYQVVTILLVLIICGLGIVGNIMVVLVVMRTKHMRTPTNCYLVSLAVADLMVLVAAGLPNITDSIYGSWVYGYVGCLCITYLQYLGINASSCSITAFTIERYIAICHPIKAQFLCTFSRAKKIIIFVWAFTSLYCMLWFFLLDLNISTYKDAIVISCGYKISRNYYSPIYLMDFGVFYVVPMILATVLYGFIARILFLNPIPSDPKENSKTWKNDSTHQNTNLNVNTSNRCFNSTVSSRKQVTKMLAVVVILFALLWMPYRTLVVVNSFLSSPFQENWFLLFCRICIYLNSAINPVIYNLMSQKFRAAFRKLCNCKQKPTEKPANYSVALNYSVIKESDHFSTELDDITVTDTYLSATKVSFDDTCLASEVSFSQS
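Enhancer read-out: after compound pinning and an initial kinetic agonist-mode read, an EC20 of TRH (10 nM final) was injected and fluo-8 calcium signal (Ex 480/Em 530) followed at 1 s/cycle for 100 cycles in TRHR-expressing cells.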
TRHR agonist – agonists of human TRH receptor. TRHR cells, calcium flux fluo-8, FDSS agonist mode. AID 493084. P34981. actives 0.18% (n = 360,000). activation, % at 2 µM; further: 0% is about no effect
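Agonist-mode FDSS calcium read (Ex 480/Em 530, 1 s cycles) in 1536-well TRHR cells with fluo-8 dye, after 10-cycle baseline and 23 nL compound addition; TRH at EC20 (10 nM final) added afterwards for the enhancer phase.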
Numbers without * were called inactive. Shown are actives, neighbours in structure and some others; about 4.7% of the full set was active somewhere. Unless noted, no stated cut-off is given here; in the data, active means activation above about 30%; inactive means the rest.

SMILES | D1 antagonist | D1 PAM | D1 ag | TRHR enhancer | TRHR agonist
FC(F)(F)c1ccc(NC(=S)NCc2ccccc2)cc1 | -37.4* | -7.6 | 21.8 | -6.5 | 0.1
COc1ccc(/C=N/NC(=O)CCn2cnc3ccccc32)cc1 | -51.2* | -4.4 | 4.3 | -3.1 | -1.1
O=S(=O)(Cc1ccccc1)N1CCN(c2ncccn2)CC1 | -50.8* | -7.4 | 3.7 | 5.6 | 0.1
CC(C)CNS(=O)(=O)c1ccc(CCC(=O)N2CCN(Cc3ccc4c(c3)OCO4)CC2)cc1 | -33.1* | -2.4 | 16.1 | -3.0 | 1.6
CCOC(=O)CSc1nc2ccc(NC(=O)COc3ccccc3)cc2s1 | -35.7* | -2.0 | 10.2 | -3.6 | 0.5
Cn1cccc1/C=C(\C#N)C(N)=S | 17.1 | -0.9 | 1.1 | 0.1 | 0.7
Cc1ccc(NS(=O)(=O)c2ccc3c(c2)CC(C)N3C(=O)C2CCC2)cc1Cl (configuration not stated) | 8.0 | 2.4 | 0.4 | -1.0 | -0.3
COc1ccccc1CNC(=O)COc1ccccc1OC | 11.3 | -2.4 | 3.8 | -3.3 | -0.1
CC(C(=O)N1CCCCC1)N1C(=O)c2ccccc2C1=O (configuration not stated) | -4.9 | -1.8 | 0.7 | -3.7 | -0.8
O=C(Cc1coc2cc3c(cc12)CCC3)NC1CCCCCCC1 | -50.9* | 1.1 | 5.4 | 7.5 | 0.6
CCCOc1ccccc1N/C(N)=N/c1nc(C)cc(C)n1 | -58.8* | -13.9 | 13.4 | 1.3 | 0.6
Cc1cc(C(=O)COc2ccccc2Cl)c(C)n1-c1ccc2c(c1)OCO2 | -0.2 | -5.5 | 2.1 | -1.9 | 0.5
CCN(CC)c1ccc(/C=C2/SC(=O)N(C(C)C)C2=O)o1 | 19.1 | -2.2 | 58.7* | -4.4 | 17.2
Nc1c(C(=O)O)nnn1Cc1ccccc1 | 4.8 | -0.3 | -0.4 | -1.8 | 1.2
O=C(c1cnc(N2CCOCC2)c2ccccc12)N1CCN(c2ccccc2)CC1 | -14.5 | -3.7 | 2.3 | -0.8 | 0.0
O=C1CC(c2nc3ccccc3n2CCCOc2ccccc2)CN1c1ccc(F)cc1 (configuration not stated) | -2.9 | -2.5 | 8.0 | -14.3 | -0.9
C/C(=N\NS(=O)(=O)c1ccccc1)c1ccccc1 | 2.0 | -0.5 | 1.2 | 3.6 | 0.1
CC(=O)c1cccc(NC(=O)COC(=O)CCc2ccc(S(=O)(=O)N3CCOCC3)cc2)c1 | -8.9 | -0.2 | 3.6 | -4.5 | 0.2
COc1ccccc1CNC(=O)C1CCN(Cc2nc(-c3cccc(Cl)c3)oc2C)CC1 | -1.1 | -5.5 | 33.8* | 7.8 | -0.2
CC(C)c1cnc2c(c1SCC(=O)NC(C)(C)C)c(=O)n(C)c(=O)n2C | 10.1 | 1.2 | -0.9 | -2.4 | -0.2
O=C1/C(=C/c2ccccc2)SC(=S)N1C1CCS(=O)(=O)C1 (configuration not stated) | -46.4* | -11.4 | 9.8 | -2.3 | -0.3
CC(C)c1ccc(OCc2cc(=O)n3c(-c4ccccc4)csc3n2)cc1 | 3.7 | -1.4 | 4.1 | -0.4 | -1.6
O=C1CN(C(=O)Cc2ccc(F)cc2)C(c2ccccc2)c2cc(Br)ccc2N1 (configuration not stated) | 26.6 | 2.5 | 10.9 | -1.7 | 1.0
CCC(=O)c1ccc(OCC(O)CNCCc2ccc(Cl)cc2)cc1 (configuration not stated) | -14.9 | -6.2 | 61.9* | 15.0 | 5.5
CCOC(=O)N1CCC(NC(=O)c2ccc3c(c2)N(Cc2ccc(F)cc2)C(=O)c2ccccc2S3(=O)=O)CC1 | 0.4 | -3.6 | 6.2 | -9.6 | 1.2
Cc1ccccc1NC(=O)C(=O)NCC(c1ccc2c(c1)OCO2)N1CCN(c2ccccc2)CC1 (configuration not stated) | -13.1 | -3.6 | 0.6 | 3.3 | 0.7
CCOc1ccc(NS(=O)(=O)c2ccc(C(=O)N3CCN(c4ncccn4)CC3)cc2)cc1 | -5.4 | 3.6 | 21.2 | -0.3 | 1.1
CCN(C(=O)COC(=O)Cc1cccc2ccccc12)C1CCS(=O)(=O)C1 (configuration not stated) | -3.2 | -5.8 | 1.6 | 1.7 | 0.1
OC(CNCCc1ccccc1)COc1ccc(OCC(O)CNCCc2ccccc2)cc1 (configuration not stated) | -2.7 | -0.7 | 33.6* | 9.2 | 3.7
